# Reference: PubChem BioAssay AID924 (National Center for Advancing Translational Sciences (NCATS), 2007)
# About 1,200 (0.92%) of roughly 130,000 compounds were called active. Entries that show only a call come without a potency. About 3% were inconclusive and are not listed. Calls come from the whole dose curve; as a rule, active = well fitted cell-killing curve with a large enough effect; inconclusive = small, poorly fitted or top-dose-only effect; inactive = no such curve, though single readings can be large or run the other way. This excerpt belongs to a sample that is enriched for actives.
# Experiment: qHTS Screen for Compounds that Selectively Target Cancer Cells with p53 Mutations: Cytotoxicity of p53ts Cells at the Permissive Temperature; note: nearly all actives have a fitted effect of over 55% in size
# Conditions: H1299-p53A138V at 32C, ATP luminescence viability, 24 h; series mostly up to 46.1 µM
# Procedure, shortened: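 H1299-p53 A138V cells (temperature-sensitive p53) exposed 24 h to up to 46 uM compound at 32C, where p53 is wild-type in conformation. Viability read as ATP luminescence and normalised to DMSO and 100 uM tamoxifen. AC50 fitted with the Hill equation.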
# Potency is the fitted concentration of half-maximal effect.
row,Compound,Potency
1,CCn1c(C)c(C)c2cc(C(=O)N3CCN(c4cccc(C)c4C)CC3)ccc21,inactive
2,COc1ccc(-c2ccc(=O)n(CC(=O)Nc3ccc(Br)cc3F)n2)cc1,inactive
3,O=C(CSc1nnc(CNC(=O)c2ccccc2)n1-c1ccc(F)cc1)Nc1ccccc1F,inactive
4,COc1cc(NC(=O)C2CCN(c3cnccn3)CC2)cc(OC)c1,inactive
5,CCOC(=O)N1CCc2c(sc(NCc3cccc(F)c3)c2C(=O)Nc2ccccc2OCC)C1,inactive
6,COc1ccc(-n2ncc3c(N4CCc5ccccc54)ncnc32)cc1,inactive
7,Cc1ccc2oc(C(=O)Nc3ccc(S(=O)(=O)N4CCCCCC4)cc3)cc(=O)c2c1,inactive
8,COc1cccc(CNC(=O)CSc2c3c(nc4cc(Cl)ccc24)CCCC3)c1,inactive
9,c1ccc(-c2noc(-c3cccs3)n2)nc1,12.6 µM (active)
10,COC(=O)c1nc2ccccc2s1,inactive
11,O=C1Nc2c(Br)cc(Br)cc2C1(O)N1CCOCC1 (stereo not given),12.6 µM (active)
12,O=C(NCc1ccc(F)cc1)c1ccc(Cn2c(SCc3ccc(F)cc3)nc3cccnc32)cc1,inactive
13,Cc1ccc(S(=O)(=O)c2nc(-c3ccco3)oc2SCC(=O)Nc2ccc(F)cc2)cc1,inactive
14,CCc1ccc(NC(=O)CN2CCSc3ccc(S(=O)(=O)N4CCCC4)cc32)cc1,inactive
15,O=C(NCCc1ccc(Cl)cc1)c1ccc2nc(CCc3ccccc3)oc2c1,inactive
16,COc1ccc(-c2cc(-c3nc(-c4cc(OC)c(OC)c(OC)c4)no3)[nH]n2)c(OC)c1,inactive
17,CC(C)(C)c1ccc(C(=O)NCC(c2ccc(Cl)cc2)N2CCOCC2)cc1 (stereo not given),inactive
18,CCc1cc2c(cc3c(=O)n(CC(=O)NCc4cccc(Cl)c4)nc(CC)n32)s1,inactive
19,Cc1ccc(C(=O)Nc2ccc3[nH]c(=O)c(=O)[nH]c3c2)cc1,inactive
20,COc1ccc(N2C(=O)CSC23C(=O)N(Cc2cccc(F)c2)c2ccccc23)cc1Cl (stereo not given),inactive
21,Cc1nnc(NC(=O)CSc2nc3c([nH]c4ccccc43)c(=O)n2-c2cccc(Cl)c2)s1,inactive
22,Cc1c(CNC(C)c2ccccc2)c(C(=O)O)c(C)n1Cc1c(F)cccc1Cl (stereo not given),inactive
23,Cc1ccc(NC(=O)c2nc(S(=O)(=O)Cc3cccc(C)c3)ncc2Cl)cc1,17.8 µM (active)
24,Cc1ccc(S(=O)(=O)/N=C(/Nc2ccccn2)c2ccc(Cl)cc2)cc1,inactive
25,Cc1ccc2nc(N3CCN(c4cccc(Cl)c4)CC3)c3nnnn3c2c1,inactive

row,Compound,Potency
1,COc1ccc(C2CC(=O)N(Cc3ccccc3C)c3c2c(C)nn3-c2nc(C)cc(C)n2)c(OC)c1 (stereo not given),inactive
2,c1ccc2[nH]c(NCCN3CCOCC3)nc2c1,inactive
3,c1c2c(cc3sc(N4CCCCC4)nc13)OCCO2,1.26 µM (active)
4,CC(=O)Nc1cccc(NC(=O)CSc2cn(CC(=O)N3CCCC3)c3ccccc23)c1,inactive
5,CCN(CC)S(=O)(=O)c1cccc(C(=O)Nc2ccccc2)c1,inactive
6,CC(C)Sc1oc(-c2cccs2)nc1S(=O)(=O)c1ccc(Cl)cc1,inactive
7,O=C1CCCc2cc(S(=O)(=O)N3CCCC(C(=O)NCc4ccccc4)C3)ccc2N1 (stereo not given),inactive
8,COc1ccc(-c2noc(CSc3nnc(-c4ccccc4)n3-c3ccc(F)cc3)n2)c(OC)c1,inactive
9,CC1CCc2noc(NC(=O)c3ccc([N+](=O)[O-])cc3)c2C1 (stereo not given),inactive
10,CCOC(=O)c1cc(-c2ccccc2)n(CCC(=O)Nc2ccccc2CC)c1C,inactive
11,O=C(Nc1nc2c(s1)CCCC2)c1ccccc1F,7.94 µM (active)
12,CC1CCCN(c2nc3c(S(=O)(=O)c4ccc(C(C)C)cc4)nnn3c3ccsc23)C1 (stereo not given),inactive
13,CC(=O)Nc1ccc(NC(=O)c2cc3sccc3n2Cc2ccc(F)cc2)cc1,inactive
14,CC(C)S(=O)(=O)c1oc(-c2ccc(F)cc2)nc1S(=O)(=O)c1ccc(F)cc1,5.01 µM (active)
15,Cn1c(=NC(=O)CSCC(=O)N2CCCCC2)sc2ccccc21,inactive
16,CC(C)c1ccc(-c2nn[nH]n2)cc1,12.6 µM (active)
17,O=C(O)CSCc1nc2ccccc2s1,inactive
18,Cc1c(NC(=O)C(C)(C)C)cccc1-c1nc2ccccc2s1,12.6 µM (active)
19,CCNC(=O)c1cc2n(n1)CCCN(Cc1ccc(C)cc1)C2=O,inactive
20,O=C(O)c1ccc(NC(=O)c2cccs2)cc1,inactive
21,O=C(CN1C(=O)c2cccnc2Oc2ccc(Cl)cc21)NCCc1ccccc1,inactive
22,Cn1c(=NC(=O)c2cnccn2)sc2ccccc21,15.8 µM (active)
23,CCc1ccccc1NC(=O)c1cccs1,inactive
24,COc1ccccc1CNC(=O)C(=O)NCC(c1cccs1)S(=O)(=O)c1cccs1 (stereo not given),inactive
25,Cc1c(C(=O)NCc2ccccc2Br)oc2ccc3c(c12)C(=O)CC(C)(C)O3,12.6 µM (active)
